For eight molecules, Potency results are on record in PubChem BioAssay (Tox21).

The target in assay [1] is Thyrotropin-releasing hormone receptor (Homo sapiens) (UniProt P34981). In words: qHTS assay to identify small molecule agonists of the thyrotropin-releasing hormone receptor (TRHR) signaling pathway (AID 1346891; calls by dose curve;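 further: HEK293 cells expressing TRHR with calcium dye readout; series mostly up to about 58 µM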). Summed up: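 Overnight-plated (18 h, 37 °C, 5% CO2) TRHR-Hek293 cells; 2 h calcium dye at 37 °C; compound in DMSO; 3-min kinetic fluorescence read.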
A short description of assay [2]: Human pregnane X receptor (PXR) small molecule agonists, qHTS cell viability counter screen (AID 1346977). Further: nearly all actives have a fitted effect of over 50% in size. Further: potency means the concentration at half of the fitted maximal effect. The method, boiled down:
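After a 5hr pre-incubation, PXR-Luc HepG2 cells received compounds plus positive control in DMSO and were kept 24hr at 37C. Cell viability was quantified by fluorescence from CellTiter-Fluor added for the final hour.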

Assay [3] in a line: Caspase-3/7 induction in HepG2 cells by small molecules, qHTS assay (AID 1346978). Further: nearly all actives have a fitted effect of over 15% in size. Summed up:
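Wild-type HepG2 cells, 2,000/well, settled 5 hr at 37 C and 5% CO2, then compound-treated for 17 hr; caspase-3/7 activity read by luminescent Caspase-Glo 3/7 after 30 min at room temperature.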
In general terms: Quantitative high-throughput screening tests each substance at several concentrations.

Assay [4] is described as follows: Caspase-3/7 induction in CHO-K1 cells by small molecules, qHTS cell viability counter screen (AID 1346979). Further: nearly all actives have a fitted effect of over 35% in size. Further: potency means the concentration at half of the fitted maximal effect. Summed up:
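Multiplexed with Caspase-Glo 3/7 in CHO-K1 cells, this counter screen added CellTiter-Fluor after 16hr of compound exposure and recorded fluorescence 1hr later.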

Assay [5] can be described thus: Caspase-3/7 induction in CHO-K1 cells by small molecules, qHTS assay (AID 1346980). Further: nearly all actives have a fitted effect of over 15% in size. Summed up: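 Wild-type CHO-K1 cells exposed to compounds for 17hr at 37 C, 5% CO2. Caspase-3/7 activity then measured by Caspase-Glo 3/7 luminescence after 30min at room temperature.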
The nature of assay [6]: Caspase-3/7 induction in HepG2 cells by small molecules, qHTS cell viability counter screen (AID 1346981). Further: nearly all actives have a fitted effect of over 30% in size. Further: potency means the concentration at half of the fitted maximal effect. The method, boiled down:
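Treatment of HepG2 cells with DMSO-delivered compounds ran 16 hr at 37 C following a 5-hr pre-incubation of 2,000 cells/well. CellTiter-Fluor fluorescence, read after 1 hr, served as the viability measure in a qHTS format.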

Assay [7] addresses Nuclear receptor subfamily 1 group I member 2 (Homo sapiens) (UniProt O75469). Description: Human pregnane X receptor (PXR) small molecule agonists, qHTS assay (AID 1346982). Further: nearly all actives have a fitted effect of over 35% in size. Further: potency means the concentration at half of the fitted maximal effect. Summed up:
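Stable HepG2 line reporting PXR-mediated CYP3A4 expression via luciferase. Treatment: 24 hr with compounds in DMSO at 37 C. Detection: ONE-Glo luminescence.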

Assay [8] has as its target Acetylcholinesterase (Homo sapiens) (UniProt P22303). Description: Acetylcholinesterase (AChE) small molecule antagonists: colormetric cell-based qHTS assay (AID 1347395; calls by dose curve; further: nearly all actives have a fitted effect of over 30% in size). Summed up:
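In this cell-based qHTS, attached SH-SY5Y cells were treated with test chemicals for 30 min, after which acetylthiocholine hydrolysis was followed by DTNB colour development over 90 min at 37 C.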

For assay [9] the target is unchanged. In words: Acetylcholinesterase (AChE) small molecule antagonists: enzyme-based qHTS assay (AID 1347397; calls by dose curve; further: nearly all actives have a fitted effect of over 55% in size). Conditions: Potency: AChE enzyme activity inhibition. The method, boiled down: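 Colorimetric DTNB read-out of thiocholine released from acetylthiocholine by recombinant human AChE (50 mU/mL as dispensed). Compounds were preincubated 30 min at RT before substrate/DTNB addition, with a 10 min RT reaction.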

Assay [10] shares this target. In words: Acetylcholinesterase (AChE) small molecule antagonists: fluorescence cell-based qHTS assay (AID 1347398; calls by dose curve; further: nearly all actives have a fitted effect of over 50% in size). The note with it: Potency: AChE activity. The method, boiled down:
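SH-SY5Y, 2,000 cells/well, attached overnight; cmpd 30 min 37 C; acetylthiocholine/Thiolite Green cocktail 40 min RT; fluorescence Ex/Em 490/520 nm.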

The target is the same in assay [11]. In words: Acetylcholinesterase (AChE) small molecule antagonists: enzyme-based qHTS assay with human liver microsomes (AID 1347399; calls by dose curve; further: nearly all actives have a fitted effect of over 60% in size). The note with it: Potency: qHTS inhibition. Summed up:
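Recombinant human AChE (50 mU/mL in the enzyme mix) and human liver microsomes (0.25 mg/mL final) were preincubated with compound and NADPH (0.25 mg/mL final) for 30 min at 37 C. Acetylthiocholine/DTNB was then added; thiocholine was read colorimetrically after 10 min at room temperature.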

Assay [12] deals with Cytochrome P450 2D6 (Homo sapiens) (UniProt P10635). In words: Cytochrome P450 Family 2 Subfamily D Member 6 (CYP2D6) small molecule antagonists: luciferase reporter qHTS assay (AID 1671196). Further: nearly all actives have a fitted effect of over 50% in size. Further: potency means the concentration at half of the fitted maximal effect. The method, boiled down: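 Chemicals tested for interference with CYP2D6 activity; proluciferin substrate, NADPH regeneration, 1 h at room temperature, luminescent detection.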
Cytochrome P450 2D6 (Homo sapiens), sequence (P10635 whole entry, looked up): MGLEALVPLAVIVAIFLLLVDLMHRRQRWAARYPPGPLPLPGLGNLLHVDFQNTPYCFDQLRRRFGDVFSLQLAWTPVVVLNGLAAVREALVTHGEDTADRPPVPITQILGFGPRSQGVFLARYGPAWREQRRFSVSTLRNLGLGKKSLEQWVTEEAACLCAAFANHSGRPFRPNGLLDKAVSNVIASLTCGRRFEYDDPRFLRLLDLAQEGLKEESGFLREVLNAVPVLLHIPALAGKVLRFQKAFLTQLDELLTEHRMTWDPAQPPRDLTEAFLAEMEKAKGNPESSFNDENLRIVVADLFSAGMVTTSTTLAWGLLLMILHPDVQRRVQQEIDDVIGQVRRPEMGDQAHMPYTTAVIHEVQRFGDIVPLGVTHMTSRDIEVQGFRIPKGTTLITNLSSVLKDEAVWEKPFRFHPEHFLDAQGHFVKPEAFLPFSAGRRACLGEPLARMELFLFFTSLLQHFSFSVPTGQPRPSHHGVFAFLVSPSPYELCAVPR
Assay [13] addresses Cytochrome P450 2C9 (Homo sapiens) (UniProt P11712). Description: Cytochrome P450 Family 2 Subfamily C Member 9 (CYP2C9) small molecule antagonists: luciferase reporter qHTS assay (AID 1671198). Further: nearly all actives have a fitted effect of over 50% in size. Further: potency means the concentration at half of the fitted maximal effect. The method, boiled down: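 P450-Glo proluciferin substrate with CYP2C9 enzyme; 10 min RT preincubation, then NADPH regeneration 1 h at 37C; luciferin detection reagent 20 min RT, luminescence in relative luminescence units.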

Assay [14] concerns the target Cytochrome P450 3A4 (Homo sapiens) (UniProt P08684). In words: Cytochrome P450 Family 3 Subfamily A Member 4 (CYP3A4) small molecule antagonists: luciferase reporter qHTS assay (AID 1671201). Further: nearly all actives have a fitted effect of over 50% in size. Further: potency means the concentration at half of the fitted maximal effect. Summed up: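 Room-temperature assay throughout: 10 min compound–enzyme/substrate preincubation, 1 h reaction after NADPH regeneration solution, 20 min detection. Luciferin formed from proluciferin substrate is quantified by luminescence.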

In assay [15] the target is Cytochrome P450 2C19 (Homo sapiens) (UniProt P33261). In words: Cytochrome P450 Family 2 Subfamily C Member 19 (CYP2C19) small molecule antagonists: luciferase reporter qHTS assay (AID 1671197). Further: nearly all actives have a fitted effect of over 65% in size. Further: potency means the concentration at half of the fitted maximal effect. Summed up:
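First, compounds are pinned into enzyme-substrate mix and held 10 min at room temperature. Second, NADPH regeneration solution is added and plates incubate 1 h at 37C. Third, detection reagent is added and luminescence read after 20 min.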
A general note: Reporter assays use an easily measured gene product as a stand-in for the process of interest.

The target in assay [16] is Cytochrome P450 1A2 (Homo sapiens) (UniProt P05177). In words: Cytochrome P450 Family 1 Subfamily A Member 2 (CYP1A2) small molecule antagonists: luciferase reporter qHTS assay (AID 1671199). Further: nearly all actives have a fitted effect of over 50% in size. Further: potency means the concentration at half of the fitted maximal effect. The method, boiled down:
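Read-out is luminescence from luciferin detection reagent (20 min) proportional to CYP1A2 activity; compounds in DMSO preincubated 10 min with enzyme and proluciferin substrate, then NADPH regeneration solution, 1 h, room temperature.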

In assay [17] the target is Voltage-gated inwardly rectifying potassium channel KCNH2 (Homo sapiens) (UniProt Q12809). In words: Human Ether-a-go-go-Related Gene (hERG) channel small molecule antagonists: fluorescence cell-based qHTS assay (AID 1671200). Summed up:
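Cell line hERG-U2OS; dye FluxOR II, 1 h RT dark; Tl+ stimulus; ex 480/em 540 nm, read each second for 2 min.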
(In general: Block of hERG is tested as a sign of cardiac risk.)

Each structure is given as a SMILES string. Unmarked numbers belong to inactive results. Results filed as inconclusive are left out. Calls of active or inactive are those of the source. Unless noted, the call rests on the fitted dose curve; in most records, active means well fitted curve in the direction sought with a large enough effect in the repeat runs; inconclusive means weak or mixed curves; inactive means no such curve, though single readings can be large; an effect the other way counts as inactive or inconclusive.

Cytochrome P450 3A4 (Homo sapiens), sequence (P08684 whole entry, looked up): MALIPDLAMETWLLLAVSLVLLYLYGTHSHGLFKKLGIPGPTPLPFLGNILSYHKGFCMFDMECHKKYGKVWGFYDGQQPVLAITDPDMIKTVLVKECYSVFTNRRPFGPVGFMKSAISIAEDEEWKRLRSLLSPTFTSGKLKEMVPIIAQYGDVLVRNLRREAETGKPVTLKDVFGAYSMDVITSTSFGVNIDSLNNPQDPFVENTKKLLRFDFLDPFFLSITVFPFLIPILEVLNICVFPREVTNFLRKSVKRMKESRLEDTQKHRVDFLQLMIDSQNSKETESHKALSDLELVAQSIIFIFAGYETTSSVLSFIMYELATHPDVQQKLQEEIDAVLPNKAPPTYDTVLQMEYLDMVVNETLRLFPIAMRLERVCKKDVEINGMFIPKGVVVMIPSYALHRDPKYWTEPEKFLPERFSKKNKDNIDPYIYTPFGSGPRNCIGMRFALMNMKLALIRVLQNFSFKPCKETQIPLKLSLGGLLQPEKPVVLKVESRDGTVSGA
Cytochrome P450 2C9 (Homo sapiens), sequence (P11712 whole entry, looked up): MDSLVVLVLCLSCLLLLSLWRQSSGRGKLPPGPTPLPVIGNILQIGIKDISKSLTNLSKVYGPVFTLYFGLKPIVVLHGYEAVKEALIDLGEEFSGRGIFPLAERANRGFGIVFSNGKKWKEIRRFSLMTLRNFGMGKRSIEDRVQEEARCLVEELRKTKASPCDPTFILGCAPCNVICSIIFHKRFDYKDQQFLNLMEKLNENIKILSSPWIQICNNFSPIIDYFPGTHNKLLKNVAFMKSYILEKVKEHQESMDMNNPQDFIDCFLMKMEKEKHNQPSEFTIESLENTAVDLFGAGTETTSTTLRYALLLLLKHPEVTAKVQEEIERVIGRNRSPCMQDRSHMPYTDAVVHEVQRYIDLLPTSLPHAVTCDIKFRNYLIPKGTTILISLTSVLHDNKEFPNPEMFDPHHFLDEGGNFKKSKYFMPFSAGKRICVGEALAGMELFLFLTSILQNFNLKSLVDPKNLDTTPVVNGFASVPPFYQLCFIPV
Acetylcholinesterase (Homo sapiens), sequence (P22303 whole entry, looked up): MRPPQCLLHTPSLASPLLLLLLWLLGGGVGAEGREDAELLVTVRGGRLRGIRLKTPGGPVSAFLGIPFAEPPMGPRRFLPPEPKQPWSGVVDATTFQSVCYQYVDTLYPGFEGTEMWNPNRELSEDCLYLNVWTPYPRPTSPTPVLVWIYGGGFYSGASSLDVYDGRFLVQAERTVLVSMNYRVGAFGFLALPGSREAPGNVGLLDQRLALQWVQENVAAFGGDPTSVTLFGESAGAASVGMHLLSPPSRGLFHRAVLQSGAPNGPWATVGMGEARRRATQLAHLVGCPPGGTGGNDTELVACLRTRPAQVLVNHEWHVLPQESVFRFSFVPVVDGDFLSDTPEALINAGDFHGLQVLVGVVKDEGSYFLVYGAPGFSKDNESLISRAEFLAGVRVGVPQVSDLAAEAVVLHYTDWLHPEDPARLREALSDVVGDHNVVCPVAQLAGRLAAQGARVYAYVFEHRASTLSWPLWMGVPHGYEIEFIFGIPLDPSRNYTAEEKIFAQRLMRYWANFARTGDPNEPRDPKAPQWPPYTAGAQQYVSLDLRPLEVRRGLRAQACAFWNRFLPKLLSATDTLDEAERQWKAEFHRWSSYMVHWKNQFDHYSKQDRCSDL
Voltage-gated inwardly rectifying potassium channel KCNH2 (Homo sapiens), sequence (Q12809 whole entry, looked up): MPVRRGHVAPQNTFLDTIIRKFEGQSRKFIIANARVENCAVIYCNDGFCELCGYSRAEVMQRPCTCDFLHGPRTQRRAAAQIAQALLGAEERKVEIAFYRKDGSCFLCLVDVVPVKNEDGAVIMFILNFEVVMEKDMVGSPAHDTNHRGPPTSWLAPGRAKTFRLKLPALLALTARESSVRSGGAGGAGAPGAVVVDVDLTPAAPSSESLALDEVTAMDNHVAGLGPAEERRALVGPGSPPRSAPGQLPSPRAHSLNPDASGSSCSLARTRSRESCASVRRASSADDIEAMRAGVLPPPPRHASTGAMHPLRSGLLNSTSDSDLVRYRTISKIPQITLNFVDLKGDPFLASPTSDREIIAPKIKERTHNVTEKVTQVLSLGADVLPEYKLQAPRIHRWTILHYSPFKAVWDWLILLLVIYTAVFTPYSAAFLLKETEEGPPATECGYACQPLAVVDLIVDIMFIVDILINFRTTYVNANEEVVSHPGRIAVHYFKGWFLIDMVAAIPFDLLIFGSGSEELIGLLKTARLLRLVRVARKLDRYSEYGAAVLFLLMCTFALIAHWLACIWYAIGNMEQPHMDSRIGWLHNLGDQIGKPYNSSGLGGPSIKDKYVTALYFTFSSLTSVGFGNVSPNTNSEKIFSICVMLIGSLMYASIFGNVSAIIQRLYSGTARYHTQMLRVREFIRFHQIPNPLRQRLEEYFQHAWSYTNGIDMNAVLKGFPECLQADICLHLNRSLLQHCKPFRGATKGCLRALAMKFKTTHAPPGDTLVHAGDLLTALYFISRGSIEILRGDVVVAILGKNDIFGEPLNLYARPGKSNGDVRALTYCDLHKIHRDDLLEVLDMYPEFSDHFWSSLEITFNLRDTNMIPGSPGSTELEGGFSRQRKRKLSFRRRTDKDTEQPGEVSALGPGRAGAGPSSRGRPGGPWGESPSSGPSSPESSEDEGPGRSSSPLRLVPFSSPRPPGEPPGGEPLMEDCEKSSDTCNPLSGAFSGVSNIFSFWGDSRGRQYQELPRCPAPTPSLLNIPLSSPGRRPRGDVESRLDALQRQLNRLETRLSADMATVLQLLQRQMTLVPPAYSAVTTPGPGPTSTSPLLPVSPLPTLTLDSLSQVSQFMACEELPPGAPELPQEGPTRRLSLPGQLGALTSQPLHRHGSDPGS
Cytochrome P450 1A2 (Homo sapiens), sequence (P05177 whole entry, looked up): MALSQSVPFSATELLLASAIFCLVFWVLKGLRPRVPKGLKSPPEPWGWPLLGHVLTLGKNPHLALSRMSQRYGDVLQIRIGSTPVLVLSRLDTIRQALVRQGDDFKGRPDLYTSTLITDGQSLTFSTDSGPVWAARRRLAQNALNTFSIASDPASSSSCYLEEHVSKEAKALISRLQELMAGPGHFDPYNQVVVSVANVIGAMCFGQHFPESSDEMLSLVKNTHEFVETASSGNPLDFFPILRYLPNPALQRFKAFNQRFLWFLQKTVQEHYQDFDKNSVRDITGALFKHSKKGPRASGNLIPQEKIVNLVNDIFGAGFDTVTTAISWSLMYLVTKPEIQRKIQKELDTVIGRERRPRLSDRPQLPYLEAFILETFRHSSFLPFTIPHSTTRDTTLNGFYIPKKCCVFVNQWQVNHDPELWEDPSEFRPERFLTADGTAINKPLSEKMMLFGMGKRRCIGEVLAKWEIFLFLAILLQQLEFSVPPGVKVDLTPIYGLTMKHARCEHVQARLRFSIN
Cytochrome P450 2C19 (Homo sapiens), sequence (P33261 whole entry, looked up): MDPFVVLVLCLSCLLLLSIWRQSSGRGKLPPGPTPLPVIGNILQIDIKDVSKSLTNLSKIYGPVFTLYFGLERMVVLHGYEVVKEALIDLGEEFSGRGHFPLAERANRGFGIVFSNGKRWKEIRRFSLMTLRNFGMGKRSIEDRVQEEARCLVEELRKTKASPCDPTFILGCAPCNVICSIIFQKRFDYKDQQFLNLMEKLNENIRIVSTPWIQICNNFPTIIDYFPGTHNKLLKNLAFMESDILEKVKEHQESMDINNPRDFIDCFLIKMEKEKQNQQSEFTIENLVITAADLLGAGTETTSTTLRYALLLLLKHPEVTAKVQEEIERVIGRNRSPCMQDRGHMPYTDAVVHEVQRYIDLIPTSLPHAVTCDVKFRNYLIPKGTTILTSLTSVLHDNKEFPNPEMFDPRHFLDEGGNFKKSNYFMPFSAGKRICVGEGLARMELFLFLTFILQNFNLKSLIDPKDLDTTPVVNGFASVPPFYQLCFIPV
Nuclear receptor subfamily 1 group I member 2 (Homo sapiens), sequence (O75469 whole entry, looked up): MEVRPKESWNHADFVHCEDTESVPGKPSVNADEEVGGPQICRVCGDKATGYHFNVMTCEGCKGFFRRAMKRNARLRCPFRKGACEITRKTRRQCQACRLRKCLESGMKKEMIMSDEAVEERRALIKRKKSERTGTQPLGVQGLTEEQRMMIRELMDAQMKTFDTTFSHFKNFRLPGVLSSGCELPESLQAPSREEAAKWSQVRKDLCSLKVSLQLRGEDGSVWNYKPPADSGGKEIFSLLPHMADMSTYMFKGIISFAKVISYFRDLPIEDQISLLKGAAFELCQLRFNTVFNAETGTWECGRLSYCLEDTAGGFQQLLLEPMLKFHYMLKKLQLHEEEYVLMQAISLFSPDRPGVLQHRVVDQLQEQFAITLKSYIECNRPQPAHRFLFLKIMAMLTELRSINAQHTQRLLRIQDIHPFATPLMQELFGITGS

Regarding `C[C@]12CC[C@H]3[C@@H](CCC4=CC(=O)CC[C@@H]43)[C@@H]1CC[C@@H]2OC(=O)CCC1CCCCC1`, the Potency result in [1], in [2], in [3], in [4], in assay [5] and in [6] was “inactive” throughout. For the same molecule, the Potency entry in assay [7], in assay [8], in assay [9], in [10], in [11] and in assay [12] was “inactive” each time. Further, the Potency entry in assay [14] was “inactive”. Moreover, the Potency in assay [13] was 17.4 µM (active).

Consider `CNC(C)Cc1ccccc1OC` (configuration not stated), for which the Potency entry in assay [1], in assay [2], in assay [3], in [4], in [5] and in assay [6] was “inactive” each time. Moreover, the Potency result in [7], in assay [8], in [9], in assay [10], in [11] and in [15] was “inactive” in each case. Also, the Potency result in assay [13], in assay [16], in [17] and in assay [14] was “inactive” in each case. Also, in assay [12], the Potency is 13.8 µM (active).

Turning to `CCCCCCC#N`, the Potency entry in assay [1], in [2], in assay [3], in [4], in [5] and in assay [6] was “inactive” throughout. The Potency result in [7], in assay [8], in assay [9], in assay [10], in [11] and in [13] was “inactive” in each case. Also, the Potency entry in assay [17] and in [14] was “inactive” in each case. The Potency in [12] is 38.7 µM (active); in assay [15], 68.8 µM (active); in assay [16], 38.7 µM (active).

As to `O=C(O)c1ccccc1C(=O)Nc1cccc2ccccc12`, the Potency result in assay [1], in [2], in [3], in [4], in assay [5] and in assay [6] was “inactive” throughout. Moreover, the Potency result in assay [8], in assay [9], in [10] and in [11] was “inactive” in each case. For the same molecule, the Potency was 38.6 µM (active) in assay [7]; 31.7 µM (active) in assay [12]; 15.9 µM (active) in [15]; 17.8 µM (active) in assay [13]; 12.6 µM (active) in assay [16].

As to `O=C(NC(=O)c1c(F)cccc1F)Nc1cc(Cl)c(Oc2ncc(C(F)(F)F)cc2Cl)c(Cl)c1`, the Potency result in assay [1], in [2], in assay [3], in assay [5], in assay [6] and in assay [8] was “inactive” each time. Also, the Potency result in [9], in assay [10], in [11], in assay [12], in assay [16] and in assay [14] was “inactive” in each case. For the same molecule, the values for the Potency in [4] and in assay [7] were 52.2 µM (active) and 8.27 µM (active), respectively.

For the molecule `O=C(O)CC(Cl)C(=O)O` (configuration not stated), the Potency result in assay [1], in assay [2], in assay [3], in [4], in assay [5] and in [6] was “inactive” in each case. Besides, the Potency result in assay [7], in assay [8], in [9], in assay [10], in assay [11] and in assay [12] was “inactive” each time. Moreover, the Potency entry in assay [15], in assay [13], in assay [16], in assay [17] and in assay [14] was “inactive” in each case.

For the molecule `COP(=S)(OC)Oc1ccc([N+](=O)[O-])cc1Cl`, the Potency entry in assay [1], in assay [3], in assay [5], in [7], in assay [8] and in assay [9] was “inactive” each time. For the same molecule, the Potency result in assay [10], in [11], in assay [12] and in [17] was “inactive” each time. For the same molecule, the Potency in assay [2] is 34.4 µM (active); in [4], 68.6 µM (active); in assay [6], 61.1 µM (active); in [15] it was 39.9 µM (active); in assay [13], 20 µM (active); in [16], 22.4 µM (active). Moreover, the Potency in assay [14] is 6.33 µM (active).

As to `C=C(C#N)CCC#N`, the Potency result in assay [1], in assay [2], in assay [3], in [4], in [5] and in assay [6] was “inactive” throughout. The Potency result in assay [7], in assay [8], in assay [9], in assay [10], in assay [11] and in assay [12] was “inactive” throughout. Further, the Potency result in assay [15], in assay [13], in assay [17] and in assay [14] was “inactive” each time.
